Measured values as given in PubChem BioAssay AID463173 (ICCB-Longwood Screening Facility, Harvard Medical School, 2010).
Out of some 52,000 compounds screened, about 4,300 (8.3%) were called active. Cut-off read from the data, not from the text of the source: active = survival mostly below about 52% (no sharp cut-off); inactive = mostly above about 56%. Many of the other results were omitted from the sample, so actives are more common in it than they were.

These compounds were tested on DeltatarO mutant (assay: S. aureus survival, RN4220 and DeltatarO strains – OD600, teichoic acid synthesis inhibitors, primary screen (AID 463173)). Details: S. aureus RN4220 wild type/DeltatarO growth, OD600, 18 h, hits give low values, screened at 18.75 µg/mL (by protocol).

Structure (SMILES) | survival
CCOc1ccc(-c2cc(CCCC(=O)NCCc3ccc(OC)c(OC)c3)no2)cc1 | 91% (inactive)
Cc1ccc(C)c(NC(=O)CSc2nc3nccnc3c(=O)n2CCc2c[nH]c3ccccc23)c1 | 37% (active)
COc1cccc(N2C(=O)C(CC(=O)Nc3ccc(F)cc3)N(CCC3=CCCCC3)C2=O)c1 (stereo not given) | 53% (inactive)
Cc1noc(NS(=O)(=O)c2ccc(NC(=O)COc3ccccc3Br)cc2)c1C | 53% (inactive)
O=C(Cn1cc(C(=O)C2CCCCC2)c2ccccc21)Nc1ccccc1Cl | 76% (inactive)
Cn1c(=O)c2c(nc(Oc3ccccc3)n2Cc2c(Cl)cccc2Cl)n(C)c1=O | 84% (inactive)
COc1ccccc1NC(=O)C1=C(C)Nc2nc(SCc3cc(C)ccc3C)nn2C1c1ccccc1 (stereo not given) | 116% (inactive)
CCCC(=O)N1CCCC(c2nc(-c3ccc(OC)cc3)no2)C1 (stereo not given) | 82% (inactive)
Cc1ccc2oc(C(=O)Nc3c(C(=O)Nc4ccccc4)oc4ccccc34)cc(=O)c2c1 | 73% (inactive)
COc1cccc(-c2nc3c(C#N)c[nH]n3c2NC2CCC(C)CC2)c1 (stereo not given) | 29% (active)
CCC(Cn1nnc2ccccc2c1=O)NC(=O)Nc1ccc(C)c(C)c1 (stereo not given) | 45% (inactive)
O=C(Cn1nnc2sc3c(c2c1=O)CCCC3)Nc1ccc(F)c(Cl)c1 | 36% (active)
Clc1cc2c(cc1C=Nc1ccc(N3CCOCC3)cc1)OCO2 | 83% (inactive)
Cc1ccc(/C=C(\C#N)c2nc3ccccc3c(=O)[nH]2)cc1 | 93% (inactive)
O=C(O)C(Cc1c[nH]c2ccccc12)Nc1ncnc2c1oc1ccccc12 (stereo not given) | 76% (inactive)
COc1ccc(CCNC(=O)CCS(=O)(=O)c2cc(Br)cc3c2N(C(C)=O)CC3)cc1OC | 53% (inactive)
O=C(NCc1ccco1)Nc1ccccc1 | 94% (inactive)
Cc1cccc(CS(=O)(=O)Cc2ccc(C(=O)NCc3ccccc3)o2)c1 | 124% (inactive)
CC(C(=O)O)N1CCCC1 (stereo not given) | 94% (inactive)
N#Cc1nc(/C=C/c2ccc(F)cc2)oc1N1CCCCC1 | 93% (inactive)
Cc1c(C(=O)N(C)C)sc2c1c(=O)n(-c1ccc(F)cc1)c(=O)n2Cc1ccccc1C#N | 76% (inactive)
Cn1nnnc1SCCNCc1ccccc1OCc1ccc(Cl)cc1Cl | 63% (inactive)
CCOC(=O)c1c(C)n(-c2ccccc2)c2ccc(OC(=O)c3ccccc3NC(=O)C(C)C)cc12 | 47% (active)
COc1ccc(CNC(=O)CSc2n[nH]c(-c3ccc(OC)cc3)n2)cc1 | -5% (active)
Cc1nc2c(C(=O)NCc3ccccc3)c[nH]n2c(=O)c1Cc1ccccc1Cl | 49% (inactive)

Structure (SMILES) | survival
CC(Oc1ccccc1)C(=O)Nc1nnc(S(=O)(=O)N2CCCCCC2)s1 (stereo not given) | 50% (inactive)
Cc1ccc(S(=O)(=O)c2nc(-c3ccccc3)oc2N2CCN(c3ccccc3)CC2)cc1 | 85% (inactive)
CCOc1ccc2oc(=O)cc(CN3CCN(c4ccc(OC)cc4)CC3)c2c1 | 73% (inactive)
COc1ccc(CC(=O)NC2CC(=O)N(c3cccc(F)c3)C2)cc1 (stereo not given) | 94% (inactive)
O=C(Nc1ccc(C(F)(F)F)cc1)c1cc(S(=O)(=O)NC2CCCCCC2)ccc1F | 25% (active)
COc1ccc(-c2[nH]c(-c3ccc(O)cc3)nc2-c2ccccc2)cc1 | 3% (active)
CCN1C(=O)C2C(c3ccc(F)cc3)NC(CCSC)(C(=O)OC)C2C1=O (stereo not given) | 54% (inactive)
Cc1ccc(S(=O)(=O)N(CC(O)Cn2c3ccccc3c3ccccc32)c2cccc(C(=O)NCCO)c2)cc1 (stereo not given) | 56% (inactive)
CSc1cccc(NC(=O)Cn2nc(C)c3sc4ccccc4c3c2=O)c1 | 83% (inactive)
Cc1ccc(C(=O)Nc2c(-c3ccccc3)nc3ccccn23)cc1C | 34% (active)
Cc1ccc(-c2nc3ccccc3o2)cc1NC(=O)Cc1ccc(Cl)cc1 | 73% (inactive)
O=[N+]([O-])c1ccc(C(c2sc3nc(-c4ccco4)nn3c2O)N2CCN(Cc3ccccc3)CC2)cc1 (stereo not given) | 79% (inactive)
COc1ccc(S(=O)(=O)N2CCC(Oc3ccc(-n4cnnn4)cc3)CC2)cc1OC | 77% (inactive)
COc1ccc(-c2cn3c(n2)sc2cc(C(=O)Nc4cccc(SC)c4)ccc23)cc1 | 59% (inactive)
Cc1ccc2onc(CC(=O)Nc3cccc(C(F)(F)F)c3)c2c1 | 54% (inactive)
COc1ccc(-c2nc(CS(=O)(=O)CC(=O)NCCc3ccc(C)cc3)c(C)o2)cc1 | 85% (inactive)
COc1ccc(NC(=O)c2coc(C)c2)cc1 | 82% (inactive)
O=c1c2sc3ccccc3c2n(Cc2ccc(F)cc2)c(=O)n1Cc1ccccc1 | 137% (inactive)
COCCNC(=O)CCCn1c(SCc2ccccc2C)nc2c(sc3ccccc32)c1=O | 97% (inactive)
CCOC(=O)C1CCN(C(=O)c2ccc3c(c2)sc2nc(-c4ccc(C)cc4)cn23)CC1 | 98% (inactive)
O=C(Nc1ccc(F)cc1F)c1cc(S(=O)(=O)N2CCCCC2)c[nH]1 | 83% (inactive)
CCC1=C(c2ccc(C)cc2)S(=O)(=O)N=C1N1CCC(C(=O)Nc2ccccc2C(=O)OC)CC1 | 89% (inactive)
COc1ccccc1C(=O)Nc1c(C(=O)N2CCN(c3ccccc3F)CC2)oc2ccccc12 | 92% (inactive)
O=C(Nc1cccc(Cl)c1)c1cc(-c2ccc3c(c2)OCO3)on1 | 77% (inactive)
CCCOc1ccc(NC(=O)CC2C(=O)N(c3ccc(C)cc3)C(=O)N2C(C)C)cc1 (stereo not given) | 128% (inactive)
